Screening data deposited in PubChem by Broad Institute.
Pf Dd2 growth: P. falciparum Dd2 growth inhibitors, primary screen, SYBR Green fluorescence, single dose replicates; hit rate 2.3% among 94,000; 72 h; active compounds read low; activity change, % at 10 µM; in the data active = activity change below about -80%; inconclusive = no clear call, values can overlap the other calls
C diff growth: C. difficile growth inhibitors, primary screen, HTS; Clostridium difficile clinical isolate growth, OD600, 24 h; active compounds read low; hit rate 0.25% among 86,000; AID 1259249, 2017; growth activity, negative = inhibition, % at 16 µg/mL (by protocol);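 active = mean growth activity at or below -80% and every replicate also at or below -80%; inconclusive = mean at or below -80% but some replicate above -80%; inactive = mean growth activity above -80%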;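 also: 0% = DMSO wells and -100% = levofloxacin 16 µg/mL wells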
T cruzi growth-1: T. cruzi intracellular proliferation inhibitors, primary screen, cell-based, beta-gal Tulahuen parasites, NIH3T3 host, luminescence. T. cruzi beta-gal in NIH3T3, GalScreen luminescence, 90 h. inhibition, % at 8.34 µM. hit rate 5.9% among 77,000. AID 624255, 2012;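 active = mean inhibition above about 93%, with at least 55% of replicates each passing it, limit read from the data, passing the limit was not always enough; inconclusive = only one of those two conditions holds; inactive = neither condition holds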
T cruzi growth-2: T. cruzi intracellular proliferation inhibitors, confirmation, cell-based, NIH3T3 host, beta-gal parasite, luminescence, cherry-pick; hit rate 72% among 5,600; inhibition, % at 8.35 µM; shares compounds with T cruzi growth-1; T. cruzi beta-gal in NIH3T3, GalScreen luminescence, 90 h;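 active = mean replicate inhibition above about 95% and at least 55% of replicates individually reaching it, limit read from the data; inconclusive = only one of the two criteria is met; inactive = neither criterion is met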
T cruzi growth-3: inhibitors of intracellular T. cruzi replication, confirmation, NIH3T3 host cells, beta-gal parasites, cherry-pick, set 2; shares compounds with T cruzi growth-1; T. cruzi beta-gal in NIH3T3, GalScreen luminescence, 90 h; inhibition, % at 2.09 µM; hit rate 21% among 5,600; AID 651740, 2012;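 active = mean inhibition above about 95%, with at least 55% of replicates also reaching it, limit read from the data; inconclusive = meets just one of the two conditions; inactive = meets neither condition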;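 also: plate controls were neutral control median for no effect and positive control median for full effect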
3T3 cytotox: cytotoxicity in mouse NIH/3T3 fibroblasts, confirmation, cytotoxicity control for T. cruzi proliferation inhibitor project, cell-based, cherry-pick, single point | shares compounds with T cruzi growth-1 | NIH/3T3 viability, CellTiter-Glo ATP luminescence, 90 h | cytotoxicity (signal decrease), % at 8.35 µM | hit rate 14% among 5,600;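 active = mean signal decrease across replicates above about 35% based on untreated-well scatter, with enough replicates individually passing, limit read from the data; inconclusive = no rule stated though some were filed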;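 also: 0% = median of neutral control wells and 100% = median of positive control wells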
NIH3T3 tox 2: NIH/3T3 fibroblast cytotoxicity, confirmation, cytotoxicity control, cell-based, cherry-pick, single point, set 2; shares compounds with T cruzi growth-1; NIH/3T3 viability, CellTiter-Glo ATP luminescence, 90 h; inhibition, % at 24.9 µM; hit rate 56% among 5,600;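 active = mean loss of cell viability signal at or above a set limit, and enough replicates individually reaching it; inconclusive = meets only the mean limit or only the replicate share; inactive = meets neither condition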;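 also: 0% = median of neutral control wells and 100% = median of positive control wells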
* = called active by the depositor; ? = inconclusive; / = no result given. A selection: hits, their analogues and other compounds. The true share with any hit is near 6.8%.

SMILES	Pf Dd2 growth	C diff growth	T cruzi growth-1	T cruzi growth-2	T cruzi growth-3	3T3 cytotox	NIH3T3 tox 2
C[C@H](CO)N1C[C@H](C)[C@@H](CN(C)S(=O)(=O)c2cccs2)OCCCC[C@H](C)Oc2ccc(NC(=O)Nc3ccc(F)cc3)cc2C1=O	-63.1	2.7	79.3	/	/	/	/
CCC(=O)NC[C@@H]1[C@@H](c2ccc(-c3ccc(F)cc3)cc2)[C@@H](CO)N1C(=O)CC	-11.2	-8.7	/	/	/	/	/
N#Cc1ccc(-c2ccc3c(c2)[C@H]2[C@H](CCN2C(=O)C2CCC2)[C@@H](CO)N3)cc1	-54.5	-3.3	/	/	/	/	/
Cc1ccc(S(=O)(=O)Nc2ccc3c(c2)CC(=O)N([C@@H](C)CO)C[C@@H](C)[C@H](CN(C)Cc2ccc(C(=O)Nc4ccccc4N)cc2)O3)cc1	-75.6	5.4	41.4	/	/	/	/
C[C@H]1CN([C@@H](C)CO)C(=O)c2cccc(NC(=O)Nc3ccccc3)c2O[C@H]1CN(C)C(=O)Nc1ccc2c(c1)OCO2	-16.9	/	20.6	/	/	/	/
C[C@@H]1CN([C@@H](C)CO)C(=O)Cc2cc(NC(=O)C3CC3)ccc2O[C@H]1CN(C)S(C)(=O)=O	20.8	-1.8	-13.1	/	/	/	/
CCCN1[C@@H]2c3ccc(C4=CCCC4)c(=O)n3C[C@@H]2[C@@H](CO)[C@@H]1C(=O)NCc1cccc(OC)c1	-8.3	4.9	101.4*	73.1	-36.5	19.5	?
C[C@@H]1CN([C@@H](C)CO)C(=O)c2cc(NC(=O)Nc3cccc4ccccc34)ccc2O[C@@H](C)CCCCO[C@@H]1CN(C)Cc1ccc(C(=O)O)cc1	-33.4	3.7	-0.9	/	/	/	/
C[C@H](CO)N1C[C@H](C)[C@@H](CN(C)S(=O)(=O)c2ccc(Cl)cc2)OCCCC[C@H](C)Oc2ccc(NS(=O)(=O)c3ccccc3)cc2C1=O	-67.0	-2.8	/	/	/	/	/
COCC#Cc1ccc2c(c1)O[C@H](CN(C)C(=O)C1CCC1)[C@@H](C)CN([C@H](C)CO)S2(=O)=O	10.0	0.5	34.3	/	/	/	/
CC(C)CC#Cc1ccc2c(c1)O[C@@H](CN(C)C(=O)Cc1ccccc1)[C@@H](C)CN([C@H](C)CO)S2(=O)=O	-48.5	-1.1	127.0*	98.2*	112.5*	30.3	103.3*
O=C(Nc1ccc2c(c1)[C@@H]1C[C@@H](CC(=O)N3CCCCC3)O[C@H](CO)[C@@H]1O2)C1CCC1	20.1	/	25.7	/	/	/	/
COc1cccc(NC(=O)N(C)C[C@@H]2Oc3cc(C#Cc4ccc(F)cc4)ccc3S(=O)(=O)N([C@@H](C)CO)C[C@H]2C)c1	-44.1	6.9	104.7*	108.7*	104.7*	48.2*	29.5*
COc1ccc(C(=O)N2C[C@H]3[C@@H](c4ccccc42)[C@H](CO)N3Cc2ccc3c(c2)OCO3)cc1	-8.7	10.4	?	75.1	0.7	-6.7	33.0*
CCNC(=O)[C@@H]1[C@@H](CO)[C@@H]2Cn3c(ccc(-c4ccccc4OC)c3=O)[C@@H]2N1CC	11.2	-2.7	12.3	/	/	/	/
O=S(=O)(c1ccc(F)cc1)N1CCCCN2[C@H](C1)[C@H](c1ccc(-c3ccccc3F)cc1)[C@@H]2CO	1.1	-1.9	108.1*	104.7*	105.0*	30.8	101.7*
C[C@@H]1CN([C@H](C)CO)C(=O)c2cccc(NC(=O)NC3CCCCC3)c2O[C@@H]1CN(C)Cc1ccc(-c2ccccc2)cc1	-33.8	16.7	114.6*	101.5*	67.5	6.0	?
O=C(Nc1ccccc1)N1CCCCN2[C@H](CO)[C@H](c3ccc(-c4ccccc4)cc3)[C@H]2C1	-35.2	20.3	103.1*	101.1*	63.7	55.6*	104.0*
COc1ccc(S(=O)(=O)Nc2ccc3c(c2)C(=O)N([C@H](C)CO)C[C@H](C)[C@@H](CN(C)C(=O)Nc2ccc(C(F)(F)F)cc2)OCCCC[C@@H](C)O3)cc1	-65.6	6.8	107.8*	99.2*	30.5	-7.8	4.4
CO[C@@H]1CN(C)C(=O)c2ccc(NC(=O)c3ccc(F)cc3)cc2OC[C@@H](C)N(C(=O)CC2CC2)C[C@H]1C	-7.9	/	-0.5	/	/	/	/
C[C@@H]1CCCCO[C@H](CN(C)S(=O)(=O)c2cccs2)[C@H](C)CN([C@@H](C)CO)C(=O)c2cc(NC(=O)Nc3ccc(F)cc3)ccc2O1	-53.1	-3.2	59.2	/	/	/	/
CO[C@@H](CN(C)S(=O)(=O)c1ccc(Cl)cc1)[C@H](C)CN(Cc1ccccc1Cl)[C@@H](C)CO	-28.0	/	70.5	/	/	/	/
COc1cccc(NC(=O)N(C)C[C@@H]2Oc3cc(/C=C/c4ccccc4)ccc3S(=O)(=O)N([C@@H](C)CO)C[C@@H]2C)c1	-77.2	-9.3	/	/	/	/	/
CCNC(=O)[C@@H]1[C@@H](CO)[C@@H]2Cn3c(ccc(C4=CCCCC4)c3=O)[C@@H]2N1Cc1ccc2c(c1)OCO2	-21.2	-3.6	/	/	/	/	/
CC(=O)N(C)C[C@H]1Oc2ncc(-c3cccnc3)cc2C(=O)N([C@H](C)CO)C[C@@H]1C	25.5	-4.2	17.5	/	/	/	/
SMILES	Pf Dd2 growth	C diff growth	T cruzi growth-1	T cruzi growth-2	T cruzi growth-3	3T3 cytotox	NIH3T3 tox 2
C[C@@H]1CN([C@H](C)CO)S(=O)(=O)c2ccc(C#Cc3ccccc3)cc2O[C@@H]1CN(C)C(=O)c1ccccn1	-60.1	4.1	45.5	/	/	/	/
COc1ccccc1NC(=O)N[C@@H]1CC[C@H](CCNC(=O)c2ccc3c(c2)OCO3)O[C@H]1CO	0.9	/	-57.8	/	/	/	/
C[C@H](CO)N1C[C@H](C)[C@@H](CN(C)C)Oc2cc(C#CCC3CCCC3)ccc2S1(=O)=O	-30.9	36.7	?	107.3*	86.0	31.0	103.3*
Cc1ccc(-c2ccc3c(c2)O[C@@H](CN(C)Cc2ccncc2)[C@@H](C)CN([C@@H](C)CO)S3(=O)=O)cc1	-66.2	0.5	120.2*	92.5	91.3	63.8*	90.3*
C[C@H]1CN([C@@H](C)CO)S(=O)(=O)c2ccc(C#CCN(C)C)cc2O[C@H]1CN(C)Cc1ccccc1F	-44.6	-1.3	100.0*	95.6*	44.5	7.5	34.1*
CC(C)CC#Cc1ccc2c(c1)O[C@@H](CN(C)C(=O)C1CCCCC1)[C@H](C)CN([C@@H](C)CO)S2(=O)=O	-75.3	0.0	122.2*	103.7*	104.1*	19.3	104.8*
O=C(Nc1ccccc1Cl)N1C[C@H]2[C@@H](c3ccccc31)[C@@H](CO)N2Cc1ccccc1	1.6	3.9	72.8	/	/	/	/
CCCC#Cc1ccc([C@H]2[C@@H](CO)N3C(=O)CN(C(=O)NC4CCCC4)C[C@@H]23)cc1	-7.5	1.5	/	/	/	/	/
